# In all, about 13,000 compounds went through this assay and fewer than 10 showed an effect of 50% or more. A selection follows.
# Tested on: Plasmodium falciparum
# Assay: GSK_TCMDC: Inhibition of Plasmodium falciparum 3D7 LDH activity, using an LDH reporter assay. Test compounds present at 2uM
# Type: functional, organism-based
row,Structure (SMILES),inhibition
1,Fc1ccc(C=NN=c2cc[nH]c3ccccc23)cc1,4%
2,COc1ccc(OCCCCON2C(=N)N=C(N)NC2(C)C)cc1,4%
3,COc1cccc(CCN(Cc2ccccc2-c2ccc(CNC3CC(C)(C)NC(C)(C)C3)cc2)C(=O)NC2CCCCC2)c1,0%
4,N#Cc1ccc(N2C[C@@H](OCc3ccccc3)C[C@H]2C(=O)NCCC(c2ccccc2)c2ccccc2)c2ccccc12,0%
5,CCCCCCOc1ccc(C(=O)N(Cc2ccccc2)c2c(-c3ccccc3)nc3cc(C)ccn23)cc1,3%
6,CCc1cccc2sc(N3CCN(C(=O)c4ccc([N+](=O)[O-])o4)CC3)nc12,0%
7,CCOc1c(CCNCCCCNCCc2ccc3ccccc3c2OCC)ccc2ccccc12,0%
8,CN1CCC(Oc2ccc(CN3CC[C@H](NC(=O)c4ccc(Cl)c(F)c4)C3)c3ccccc23)C1 (stereo partly drawn),3%
9,CCN(CC)CCN(Cc1ccc(-c2ccc(C(F)(F)F)cc2)cc1)C(=O)Cn1c(CCc2ccccc2F)nc(=O)c2ccccc21,0%
10,Cc1cccc2nc(-c3cccc(-c4ccc(NC(=O)c5ccoc5)cc4)c3)[nH]c12,0%
11,O=c1cc(NCCCNCc2cccc(OC(F)(F)F)c2)[nH]c2ccccc12,0%
12,O=C(Nc1ccc2c(c1)CCC2)N[C@H]1CCN(Cc2ccc(OCCCN3CCCCC3)cc2)C1,0%
13,CCN1CCC(N(Cc2ccc(-c3ccc(C(F)(F)F)s3)cc2)C(=O)Cn2c(CCc3cccc(F)c3F)nc(=O)c3ccccc32)CC1,7%
14,Fc1ccc2[nH]c(-c3cccc(-c4ccc(CNCc5cnn(-c6ccccc6)n5)cc4)c3)nc2c1,0%
15,CNCCNCc1ccc(-c2ccc(-c3nc4cc(F)ccc4[nH]3)cc2)cc1,4%
16,O=C1C(=Cc2c(O)ccc3ccccc23)SC(=NCc2ccccc2)N1Cc1ccccc1,0%
17,COC(=O)c1cccc(CNCc2cccc(-c3ccc(-c4nc5cccc(C)c5[nH]4)s3)c2)c1,1%
18,CCN1CCC(N(Cc2ccc(-c3ccc(C(F)(F)F)cc3)cc2)C(=O)Cn2c(CCc3cccc(F)c3F)nc(=O)c3ccccc32)CC1,3%
19,Cc1cccc2nc(-c3cccc(-c4ccc(NC(=O)c5cnccc5C(F)(F)F)cc4)c3)[nH]c12,0%
20,CCOC(=O)NC1=NC(C)(C)N(OCCCOc2ccc(C)cc2C)C(NC(=O)OCC)=N1,7%
21,CS(=O)(=O)c1cc2c(Nc3ccc(N4CCOCC4)cc3)c(C(N)=O)cnc2cc1Br,0%
22,COc1ccc2nccc(N3CCC(CCNCc4cc5c(cn4)OCCO5)CC3)c2c1,6%
23,O=C(Nc1cccc(F)c1)N1CCC(CN2CCOC(c3ccccc3)(c3ccccc3)C2)CC1,7%

# From ChEMBL document CHEMBL1157539, “Thousands of chemical starting points for antimalarial lead identification” (Nature, 2010)
